# According to the supplement of paper PMC3616981:
# Compound: CC(C)c1cccc(C(C)C)c1N1C(=O)c2ccc(O)cc2C1=O
# Experiment: reporter fold induction vs vehicle; higher = higher reporter activity
# Protocol: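 Attagene multiplexed transcription-factor reporter assay (48 cis response elements and 25 trans nuclear-receptor constructs) treated with 5HPP-33 at 8 concentrations (0.091–200 µM). The response is fold induction of reporter activity relative to vehicle control. Cell line and time not stated in the paper; tested in ToxCast Phase II for this study.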
Target,reporter fold induction (0.091 µM),reporter fold induction (0.274 µM),reporter fold induction (0.823 µM),reporter fold induction (2.469 µM),reporter fold induction (7.407 µM),reporter fold induction (22.22 µM),reporter fold induction (66.67 µM),reporter fold induction (200 µM)
RARg_TRANS,1.16,0.981,1.09,1.21,1.54,1.83,1.82,0.812
E2F_CIS,1.02,0.922,0.954,1.04,0.971,0.968,0.945,1.23
HIF1a_CIS,1.04,1.07,1.03,1.03,1.07,1.22,0.927,1.08
TA_CIS,1.06,1,1.04,0.923,0.983,1.08,1.39,1.22
PXRE_CIS,1.22,1.56,0.755,0.738,6.98,6.26,2.42,0.398
